Bioassay records: PubChem BioAssay, several laboratories
Gli-Sufu block = antagonists of Gli-Sufu signaling. inhibition, % at 5 µM. 340,000 tested, 0.74% active. Sufu-KO-LIGHT fibroblasts, Gli luciferase reporter luminescence. AID 588413;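 active = inhibition above about 55%, limit read from the data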;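 also: 0% = DMSO-treated cells and 100% = wells with medium but no cells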
NCOA2 inhibitor = human SRC2 (NCOA2) inhibition | Q15596 | 370,000 tested, 0.17% active | inhibition, % at 9 µM | HEK293 GAL4-SRC2 luciferase reporter, luminescence;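 active = inhibition above the mean inhibition of all tested compounds plus 3 SD, set per campaign, cut at about 52% in these data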;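 also: 0% = DMSO treated cells and 100% = cells given Gossypol at 36 µM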
NR5A2 inv ag = NR5A2 inverse agonism in reporter assay. O00482. 360,000 tested, 0.13% active. AID 602396. inhibition, % at 3.6 µM. HEK293T StAR-luciferase reporter, LRH-1 transfected, 24 h;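 active = inhibition above the mean inhibition of all tested compounds plus 3 SD, cut at about 73% in these data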;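 also: 0% = DMSO wells and 100% = reporter-only cells lacking LRH-1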
Target sequence (O00482 whole entry, looked up): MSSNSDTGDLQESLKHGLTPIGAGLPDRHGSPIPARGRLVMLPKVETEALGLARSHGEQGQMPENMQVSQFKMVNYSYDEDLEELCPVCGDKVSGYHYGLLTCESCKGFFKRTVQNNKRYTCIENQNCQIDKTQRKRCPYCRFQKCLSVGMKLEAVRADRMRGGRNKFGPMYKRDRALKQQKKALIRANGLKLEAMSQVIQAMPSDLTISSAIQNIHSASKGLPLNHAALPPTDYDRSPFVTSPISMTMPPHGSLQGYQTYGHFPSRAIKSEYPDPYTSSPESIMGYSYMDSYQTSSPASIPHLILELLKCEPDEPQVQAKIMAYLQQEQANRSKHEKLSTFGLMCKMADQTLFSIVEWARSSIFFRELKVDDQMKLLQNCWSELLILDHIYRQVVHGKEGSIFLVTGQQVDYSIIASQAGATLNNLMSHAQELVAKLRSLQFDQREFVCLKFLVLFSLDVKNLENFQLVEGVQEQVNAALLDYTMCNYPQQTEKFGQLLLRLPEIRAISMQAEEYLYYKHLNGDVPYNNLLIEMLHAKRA
NCOA1 inh = inhibits human SRC1 coactivator | HEK293 GAL4-SRC1 luciferase reporter, luminescence | inhibition, % at 3.6 µM | 360,000 tested, 0.12% active | AID 588354;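 active = inhibition above the campaign mean plus 3 SD, with each screening campaign given its own cutoff, cut at about 60% in these data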;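 also: 0% = DMSO treated cells and 100% = gossypol at 36 µM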
SRC3 inh = inhibitors of human steroid receptor coactivator 3 (SRC3); HEK293 GAL4-SRC3 luciferase reporter, luminescence; inhibition, % at 3.6 µM; AID 588352; 360,000 tested, 0.17% active;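 active = inhibition above a per-campaign cutoff, the mean of all compounds plus 3 SD, cut at about 60% in these data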;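 also: 0% = DMSO-treated cells and 100% = gossypol-treated cells at 36 µM; higher means less SRC3-driven luciferase light from the GAL4 reporter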
An asterisk follows results filed as active; i = inactive; x = not tested or not shown. Rows were chosen to be rich in hits. Some 0.83% of all compounds tested hit in one or more screens of this group.

SMILES	Gli-Sufu block	NCOA2 inhibitor	NR5A2 inv ag	NCOA1 inh	SRC3 inh
COc1ccc(-c2csc(NC(=O)c3ccccc3F)n2)cc1	-6	-10	-20	8	-30
CCN1C(=NCC2CC2)N[C@@H](c2cccc(C(F)(F)F)c2)C(C(=O)OC)=C1C	96*	x	9	7	8
CN(c1ccc(Cl)cc1)c1cc(=O)n(C)c2ccccc12	23	-39	-15	5	27
O=C(CN1C(=O)c2ccccc2S1(=O)=O)c1ccccc1Cl	x	57*	12	14	20
O=C(N/N=C(\c1ccccc1)c1cccnc1)c1cccc(F)c1	94*	-7	71	48	58
CC(C)(C)N1Cc2nnn(Cc3ccccc3)c2-c2ccccc2S1(=O)=O	x	3	x	x	x
COc1cccc(C(NC(C)=O)c2ccc3cccnc3c2O)c1 (stereo not drawn)	69*	26	76*	20	26
CCCC(=O)NC(c1ccc(OC)cc1)c1ccc2cccnc2c1O (stereo not drawn)	47	20	13	20	62*
O=S(=O)(NCc1ccncc1)c1ccc(F)c(F)c1	x	25	6	15	28
CCOCCOC(=O)c1[nH]c2c(c1C)C(=O)CC(c1cccs1)C2 (stereo not drawn)	31	27	28	10	-1
C=CCN1[C@@H](C)COc2cc(F)ccc2S1(=O)=O	x	19	x	x	x
CCOC(=O)c1c(C)[nH]c(C(=O)OCC(=O)Nc2sccc2C(N)=O)c1C	51	21	-1	62*	31
CC(=NNC(=S)Nc1ccccc1)c1ccccn1	x	3	81*	54	51
COC(=O)[C@]12C[C@H](CC(=O)N3CCN(C(=O)C4CC4)CC3)C(=O)N(CCc3ccc(OC)c(OC)c3)C1=C[C@H](COCc1ccccc1)O[C@@H]2C	x	4	x	x	x
CC(=O)NC(c1cccc([N+](=O)[O-])c1)c1ccc2cccnc2c1O (stereo not drawn)	x	34	83*	21	15
C=CC(=O)N1C/C(=C/c2ccc(Cl)cc2)C(=O)/C(=C\c2ccc(Cl)cc2)C1	-5	60*	49	i	-159
C#CC(=O)N(c1ccc(OC)c(OC)c1)C(C(=O)NC1CCCC1)c1cccs1 (stereo not drawn)	70*	-1	44	1	37
CCN1/C(=C2\SC(=S)N(Cc3ccccc3)C2=O)Sc2ccccc21	5	-22	-14	-2	-9
CC[C@H](CCCCCCCn1ccc2ccccc21)CCC(=O)N(c1ccccc1)c1ccccc1	x	16	x	x	x
COc1cccc(N2CCN(C(=O)CSc3nc4ncccc4[nH]3)CC2)c1	x	-10	x	x	x
COc1ccc2c(c1)CCCN2C(=O)C1CCCN(S(=O)(=O)c2ccc(C)c(C)c2)C1 (stereo not drawn)	x	6	x	x	x
Nc1ncnc2c(C3OC(CO)C(O)C3O)scc12 (stereo not drawn)	44	51	96*	66*	84*
Cc1cc(C(=O)COC(=O)c2ccccc2O)c(C)n1CC1CCCO1 (stereo not drawn)	58*	89*	91*	90*	88*
CCCCC(=O)NC(c1ccccc1)c1ccc2cccnc2c1O (stereo not drawn)	-26	-11	89*	40	66*
Oc1ccc2ccccc2c1/C=N/Nc1nnc(-c2ncc[nH]2)c2ccccc12	63*	-15	2	2	5
Cc1ccc(-n2nnnc2Sc2ccc(S(=O)(=O)NCCN(C)C)cc2[N+](=O)[O-])cc1	13	50	36	18	67*
Cc1ccc(N/C(N)=N/c2nc3c(c(=O)[nH]2)CCCC3)c(C)c1	-1	-5	4	-19	4
CC1(C)CC[C@]2(C(=O)n3ccnc3)CC[C@]3(C)[C@H](C(=O)C=C4[C@@]5(C)C=C(C#N)C(=O)C(C)(C)[C@@H]5CC[C@]43C)[C@@H]2C1	93*	-2	21	44	55
CN1C/C(=C/c2ccccc2)N2C(=O)C[C@@H](c3ccccc3)N=C12	x	11	x	x	x
CCOC(=O)/C(=C\c1ccc(OC(F)F)cc1)C1=Nn2c(nnc2-c2ccc(Cl)cc2)SC1	56*	x	21	24	15
